The list is not random: actives were taken first. Their share in the collection is about 13%.
USP8 inh: blocks human USP8 ubiquitin-rhodamine cleavage; P40818; purified USP8, Ub-rhodamine cleavage fluorescence, 30 min; inhibition, % at 20 µM; 47,000 tested, 4.2% active; AID 1645853
USP28 block: inhibitors of human USP28 deubiquitinase | Q96RU2 | purified USP28, Ub-rhodamine cleavage fluorescence, 30 min | inhibition, % at 25 µM | 47,000 tested, 3% active
USP10 block: human USP10 deubiquitinase inhibition; Q14694; purified USP10, Ub-rhodamine fluorescence, 60 min; inhibition, % at 20 µM; 47,000 tested, 1.1% active; AID 1645856
USP30 block: human USP30 deubiquitinase inhibition; 47,000 tested, 5.3% active; inhibition, % at 25 µM; Q70CQ3; purified USP30, Ub-rhodamine cleavage fluorescence; AID 1645860
USP7 block: inhibitors of human USP7 deubiquitinase | purified USP7, Ub-rhodamine cleavage fluorescence | inhibition, % at 20 µM | 47,000 tested, 0.3% active | AID 1645854
USP17 inh: human USP17-like deubiquitinase inhibition | purified USP17, Ub-rhodamine cleavage fluorescence, 3 h | inhibition, % at 50 µM | 47,000 tested, 6.5% active | AID 1645855
* hit, by the source's call. Rule as the data show it: active = inhibition above about 30%; inactive = the rest.

For N#Cc1ccc(NC(=O)COC(=O)c2ccccc2Nc2ccccc2)cc1 the results were USP8 inh 6.9, USP28 block 27.4, USP10 block 6.5, USP30 block 5.5, USP7 block -4.5 and USP17 inh 34.1*.
Screening COc1ccc2[nH]c3c(c2c1)CCN1C(=O)CN(Cc2ccc4c(c2)OCO4)C(=O)[C@]31C returned USP8 inh 20.5, USP28 block 12.4, USP10 block 7.7, USP30 block 15.5, USP7 block 6.0 and USP17 inh 11.8.
For O=C(NC1CC2(CCCCC2)Oc2ccccc21)c1cnccn1 (centres undefined) the results were USP8 inh 2.3, USP28 block -0.7, USP10 block 0.7, USP30 block -7.4, USP7 block -1.0 and USP17 inh 7.7.
For CCn1c(=O)n(CC(=O)c2ccccc2)c2c(C(N)=O)nc(-c3ccc(C)o3)nc21 the results were USP8 inh -5.2, USP28 block -8.2, USP10 block 0.2, USP30 block -18.1, USP7 block -3.1 and USP17 inh 34.1*.
`Cc1nn(-c2ccccc2)c2sc(-c3noc(C4CC4)n3)cc12` gave USP8 inh -9.5, USP28 block -16.0, USP10 block -9.5, USP30 block -59.4, USP7 block -4.9 and USP17 inh -17.8.
Screening C[C@H](NC(=O)[C@H](Cc1ccccc1)NC(=O)N1CCn2c1nc1ccccc12)C(=O)O returned USP8 inh 12.4, USP28 block 16.9, USP10 block 3.3, USP30 block 14.7, USP7 block 1.6 and USP17 inh 17.3.
Screening O=C(CNC(=O)c1ccc2nc(-n3cccc3)sc2c1)NCc1cccc(Cl)c1 returned USP8 inh 68.6*, USP28 block -28.6, USP10 block -0.3, USP30 block -70.4, USP7 block 7.6 and USP17 inh -50.6.
Screening Cc1ccc(-c2c[n+](CC(=O)Nc3cccc4ccccc34)c3n2CCC3)cc1 returned USP8 inh 26.1, USP28 block 17.9, USP10 block -2.0, USP30 block 34.0*, USP7 block 0.7 and USP17 inh 6.8.
Screening O=C(CCSc1nnnn1-c1ccccc1)Nc1cc(C(F)(F)F)ccc1Cl returned USP8 inh 28.3, USP28 block 0.6, USP10 block 16.1, USP30 block 7.6, USP7 block 35.5* and USP17 inh 40.4*.
`Cc1ccc(C)c(N2CCN(C(=O)c3coc(NC(=O)c4ccco4)n3)CC2)c1` gave USP8 inh -13.7, USP28 block -0.1, USP10 block -1.4, USP30 block -18.8, USP7 block -1.5 and USP17 inh -17.0.
For Cc1ccc(OCc2nc(C#N)c(N3CCCCC3)o2)cc1 the results were USP8 inh -0.9, USP28 block 36.8*, USP10 block -1.6, USP30 block 12.3, USP7 block 0.7 and USP17 inh 26.4.
`O=C(CSc1nccn1C1CCCCC1)Nc1ccccc1` gave USP8 inh 1.9, USP28 block 7.7, USP10 block -1.3, USP30 block 19.9, USP7 block -13.5 and USP17 inh 0.1.
`CC(NCc1ccc2c(c1)OCO2)C(=O)Nc1ccc2ccccc2c1` (centres undefined) gave USP8 inh -3.6, USP28 block -13.3, USP10 block -2.2, USP30 block -39.2, USP7 block -7.4 and USP17 inh -18.2.
`O=C(CCCn1c(=O)[nH]c2cc(Cl)ccc2c1=O)N1CCc2ccccc2C1` gave USP8 inh 69.1*, USP28 block 5.2, USP10 block 4.3, USP30 block 26.1, USP7 block -11.0 and USP17 inh 54.9*.
`Cc1ccc(S(=O)(=O)CC(=O)Nc2ccc(-c3nc4ccccc4s3)c(O)c2)cc1` gave USP8 inh 80.0*, USP28 block 0.0, USP10 block 27.0, USP30 block -57.6, USP7 block 10.4 and USP17 inh -23.1.
`COc1ccc(OC)c(CCNC(=O)c2ccc(CSc3nc4ccncc4[nH]3)cc2)c1` gave USP8 inh -26.6, USP28 block 3.2, USP10 block 2.0, USP30 block -4.1, USP7 block -0.2 and USP17 inh -17.5.
COc1ccc(C(=O)Nc2ccc3c(c2)C(=O)N(C)c2ccccc2O3)cc1 was read as USP8 inh 8.3, USP28 block 70.6*, USP10 block 5.1, USP30 block 3.8, USP7 block 6.1 and USP17 inh 6.5.
Screening O=C1COc2ccc(NC(=O)c3cnn(Cc4ccccc4)c3)cc2N1 returned USP8 inh 1.6, USP28 block 11.7, USP10 block 2.7, USP30 block 19.4, USP7 block 7.1 and USP17 inh 63.2*.
COc1c2c(cc3cc(O)c4c(=O)cc(C)oc4c13)CCC2=O was read as USP8 inh -0.3, USP28 block 27.0, USP10 block -2.6, USP30 block -6.3, USP7 block -37.8 and USP17 inh 59.6*.
`CS(=O)(=O)c1cc(Cl)ccc1CN1CCC(c2nc(-c3ccncc3)no2)CC1` gave USP8 inh -6.5, USP28 block -12.9, USP10 block 1.4, USP30 block -12.9, USP7 block -4.5 and USP17 inh -13.4.
Screening COC(=O)CC[C@H]1CNC(=O)[C@@H]2[C@@H](CCN2Cc2ccc(C)cc2)N1C returned USP8 inh 4.5, USP28 block 16.0, USP10 block -3.3, USP30 block -9.2, USP7 block -6.0 and USP17 inh -30.3.
For O=C(NC1CCCC1)N1C[C@H](OCc2cccnc2)[C@H]2COC[C@H]21 the results were USP8 inh -331.0, USP28 block 2.5, USP10 block -2.3, USP30 block 10.7, USP7 block -2.8 and USP17 inh -24.3.
For COc1ccc(C(=O)N2CCN(Cc3cc(=O)n4ccccc4n3)CC2)cc1 the results were USP8 inh 21.5, USP28 block 18.2, USP10 block 0.3, USP30 block 35.8*, USP7 block 4.4 and USP17 inh 19.7.
Screening CCN(c1nc2nc(C)cc(C)n2n1)S(=O)(=O)c1ccc(C)cc1 returned USP8 inh 0.2, USP28 block 0.1, USP10 block -3.7, USP30 block -19.2, USP7 block -4.8 and USP17 inh -8.2.
`CC(CNC(=O)c1cnn2c3c(cnc12)CCCC3)c1ccccc1` (centres undefined) gave USP8 inh 8.0, USP28 block 24.4, USP10 block 0.7, USP30 block 30.6*, USP7 block -11.3 and USP17 inh 12.8.
`O=C(CNS(=O)(=O)c1ccc(F)cc1)N1CCCC(c2nnc3ccccn23)C1` (centres undefined) gave USP8 inh 57.0*, USP28 block 51.3*, USP10 block -3.5, USP30 block 15.9, USP7 block -74.7 and USP17 inh 7.7.
`COc1ccc(CN(C(=O)c2ccc(-c3ccccc3)[nH]2)C(C(=O)NC2CCCCC2)c2ccc(F)cc2)cc1` (centres undefined) gave USP8 inh -5.0, USP28 block -5.7, USP10 block -2.1, USP30 block -10.9, USP7 block -0.8 and USP17 inh -1.3.

From PubChem BioAssay
